Bioassay records as filed in PubChem.
D2 ag-1 – D2 dopamine receptor (human) agonism. activation, % at 2 µM. P14416. HEK293 T-REx D2 cells, calcium flux agonist mode. 340,000 compounds, 0.53% hits;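 active means activation over 3 SD above normal in the single-dose calcium agonist read, cut at about 30% in these data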; further: 0% is about no effect
Target sequence (P14416 whole entry, looked up): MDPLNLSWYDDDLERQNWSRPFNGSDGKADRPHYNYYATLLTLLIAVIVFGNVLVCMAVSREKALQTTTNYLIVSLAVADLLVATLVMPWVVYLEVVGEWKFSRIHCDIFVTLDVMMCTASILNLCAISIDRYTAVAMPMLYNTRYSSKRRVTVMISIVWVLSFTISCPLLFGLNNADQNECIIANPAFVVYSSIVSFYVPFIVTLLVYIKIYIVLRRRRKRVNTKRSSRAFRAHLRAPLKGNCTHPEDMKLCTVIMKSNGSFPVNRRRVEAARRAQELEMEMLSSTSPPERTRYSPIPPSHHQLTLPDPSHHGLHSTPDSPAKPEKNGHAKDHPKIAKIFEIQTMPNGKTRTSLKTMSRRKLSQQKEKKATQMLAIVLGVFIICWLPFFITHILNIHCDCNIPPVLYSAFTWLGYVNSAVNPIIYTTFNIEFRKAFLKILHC
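Agonism is scored from calcium flux in a force-coupled, inducible HEK293 cell line expressing D2, read kinetically for 180 s after compound addition against dopamine controls.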
D2 antagonist – antagonizes the human D2 dopamine receptor; inhibition, % at 10 µM; HEK293 TREx D2 cells, calcium flux, dopamine EC80; P14416; 340,000 compounds, 2% hits; in the data active means inhibition above about 30%; inactive means below that, where a call was filed; further: 0% is about no effect
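Cells plated overnight at 30 C with tetracycline; no-wash calcium dye, 30–90 min RT; 10 s baseline; compound pinned; 180 s read; EC80 dopamine added; another 180 s read.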
D2 PAM-1 – D2 dopamine receptor (human) potentiation; HEK293 T-REx D2, calcium flux, EC20 dopamine potentiation; P14416; 340,000 compounds, 0.34% hits; potentiation, % at 10 µM;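 active means potentiation over 3 SD above the plate norm, cut at about 30% in these data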; further: 0% is about no effect
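Calcium flux readout, no-wash dye, 1 read/s. Inducible HEK293 Trex D2 line, overnight 30 C. Compound alone 180 s (agonist flags), then EC20 dopamine, another 180 s to score potentiation.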
D2 ag-2 – activates the human D2 dopamine receptor; DiscoveRx PathHunter D2 beta-arrestin, luminescence, 90 min; 100% = 57 uM dopamine signal; activation, % (no concentration beside the values); 360,000 compounds, 0.084% hits; in the data active means activation above about 40%; inconclusive means between about 15% and that limit
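Agonist mode: compounds alone added to overnight-plated D2 PathHunter cells for 90 min at 37 C, with 57 uM final dopamine (EC100) defining full response. Beta-arrestin recruitment detected by chemiluminescent reagent, read after 1 h at ambient temperature.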
D2 PAM-2 – positive allosteric modulators of human D2 dopamine receptor; DiscoveRx D2 beta-arrestin cells, luminescence, 90 min; 100% = 57 uM dopamine signal; potentiation, % (concentration not given with the values); 360,000 compounds, 0.23% hits; AID 624464; in the data active means potentiation above about 50%; inconclusive means mostly about 30% to 49%
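D2 cells co-treated with compound plus 50 nM dopamine (EC20) for 90 min at 37 deg C to detect potentiation. Beta-arrestin recruitment was read as enzyme-fragment luminescence after 1 h at ambient temperature. Full response was set by 57 uM dopamine.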
D3 arrestin ag – confirmation of human D3 dopamine receptor agonists, beta-arrestin | shares compounds with D2 ag-1 | DiscoveRx D3 beta-arrestin cells, luminescence, 90 min | Potency, µM (highest dose often 76.9 µM), without a hit: top-dose activation, actives largely listed as activators | 2,300 compounds, 4% hits | AID 720506;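 further: potency means the concentration at half of the fitted maximal effect; 100% = dopamine control response; nearly all actives have a fitted effect of over 70% in size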
D2 ag-3 – D2 receptor agonism, beta-arrestin counterscreen; DiscoveRx PathHunter D2 beta-arrestin, luminescence, 90 min; response scale: percent relative to full dopamine signal; AID 720507; shares compounds with D2 ag-1; 2,300 compounds, 5.9% hits; Potency, µM (titrated, usually from 76.9 µM), for the others: at the highest dose activation, hits mostly activators; further: potency means the concentration at half of the fitted maximal effect; % of control where 0% means no effect; nearly all actives have a fitted effect of over 70% in size
* hit, by the source's call; ? = inconclusive; . = not tested or not shown. This is a sample that favours compounds with a hit; in the whole collection about 2.4% have one here. Unless noted, the call rests on the fitted dose curve; in most records, active means well fitted activation curve with a large enough effect; inconclusive means small, poorly fitted or top-dose-only effect; inactive means flat fitted curve, though single readings scatter.

SMILES	D2 ag-1	D2 antagonist	D2 PAM-1	D2 ag-2	D2 PAM-2	others
COc1ccc(-n2c(/C=C\c3ccccc3F)nc3ccccc3c2=O)c(OC)c1	.	.	13	.	.
NCCc1ccc(O)cc1	51*	47*	13	-4	-12	D3 arrestin ag=?;D2 ag-3=8%
Fc1ccccc1CNCCc1c[nH]c2ccccc12	16	26	-21	-1	-19	D3 arrestin ag=-23%;D2 ag-3=0%
Fc1ccc(C(OCCN2CCCC2)c2ccc(F)cc2)cc1	1	13	-23	-5	-41
COc1ccccc1OCC#CCN1CCCCCC1	.	.	.	0	-10
Nc1c(C(=O)Nc2ccc(F)c(Cl)c2)sc2nc3c(cc12)N1CCC3CC1	0	.	0	.	.
CSc1ncc(C(=O)Nc2ccc(Cl)cc2C(=O)c2ccccc2)c(C)n1	-1	.	-1	.	.
CCCOc1ccc(C2SCC(=O)Nc3c2c(C)nn3-c2cccc(C)c2)cc1OC (stereo not drawn)	-1	.	-8	.	.
COc1ccc(OCC(=O)N2CCN(Cc3cccc(OC)c3OC)CC2)cc1	.	.	-3	.	.
CC[C@@H](CO)NC(=O)[C@@H]1C=C2c3cccc4[nH]cc(c34)C[C@H]2N(C)C1	.	.	.	42*	?
CCC(=NCc1ccco1)c1c(O)n(-c2ccccc2C)c(=O)[nH]c1=O	0	-9	-9	-1	-5	D3 arrestin ag=-11%;D2 ag-3=-6%
OC(CNCCc1c[nH]c2ccccc12)c1ccccc1 (stereo not drawn)	12	54*	-1	-4	-14	D3 arrestin ag=-3%;D2 ag-3=5%
O=C1NC(=S)N(c2ccc(Br)cc2)C(=O)/C1=C/N1CCN(C(=O)c2ccco2)CC1	27	11	-10	-4	-39	D3 arrestin ag=-4%;D2 ag-3=-2%
Clc1ccccc1CN1CCN(c2ccccc2)CC1	68*	68*	-26	?	7	D3 arrestin ag=0%;D2 ag-3=?
CCOC(=O)C(O)(c1ccc(NC(=S)NC(=O)c2ccc(Cl)cc2Cl)c(C)c1)C(F)(F)F (stereo not drawn)	27	5	18	-3	-14	D3 arrestin ag=10%;D2 ag-3=-1%
NC(=O)c1ccc(OCCC(O)N2CC=C(c3ccc(F)cc3)CC2)cc1 (stereo not drawn)	35*	65*	-12	-1	-26	D3 arrestin ag=?;D2 ag-3=?
COC(=O)C1=C(c2ccc(OC(F)(F)F)cc2)C[C@@H]2CC[C@H]1N2C(=O)NC1CC1	0	-14	10	-8	-5	D3 arrestin ag=0%;D2 ag-3=5%
CCCCCc1nc2c(c(=O)c3ccccc3n2C)c(=O)n1C1CCCCCC1	36*	46*	-15	-2	-6	D3 arrestin ag=16%;D2 ag-3=3%
CCN(CC)C(=O)N[C@H]1C[C@@H]2c3cccc4[nH]cc(c34)C[C@H]2N(C)C1	83*	83*	-28	?	13	D3 arrestin ag=?;D2 ag-3=0.002µM*
Clc1ccccc1CN1CCN(c2cccc3[nH]ccc23)CC1	.	.	.	5	-6	D3 arrestin ag=-8%;D2 ag-3=1%
CCN(C(=O)CN1CC=C(c2ccccc2)CC1)c1c(N)n(Cc2ccccc2)c(=O)[nH]c1=O	11	-13	-8	-2	-9	D3 arrestin ag=-12%;D2 ag-3=2%
CCCCn1c(NC(=O)c2ccc(Br)o2)c(C(=O)OCC)c2nc3ccccc3nc21	37*	-5	-16	-15	-14
Cc1cccc(CNCCc2c[nH]c3ccccc23)c1	1	47*	-19	0	-8
CC(C)CC(C)N (stereo not drawn)	0	6	-11	4	-12	D3 arrestin ag=-4%;D2 ag-3=-3%
CCOC(=O)c1ccccc1C(=O)OCC	.	.	.	2	-8
SMILES	D2 ag-1	D2 antagonist	D2 PAM-1	D2 ag-2	D2 PAM-2	others
O=C1NC(=S)N(c2ccc(Cl)cc2)C(=O)/C1=C/N1CCN(C(=O)c2ccco2)CC1	26	5	-9	1	-13	D3 arrestin ag=-6%;D2 ag-3=3%
Fc1ccc(CNCCc2ccc3c(c2)OCO3)cc1	0	-14	-2	1	-32
Clc1ccc2c(c1)C(c1ccccc1Cl)=NCc1nnc(N3CCN(CCOc4ccccc4)CC3)n1-2	58*	65*	-35	3	-18	D3 arrestin ag=?;D2 ag-3=20%
CN1C(=O)CN=C(c2ccc[nH]2)c2cc(Cl)ccc21 (tested in a mixture with another compound)	.	.	.	-2	-7
CCCN1CCC[C@@H]2Cc3nc(N)ncc3C[C@H]21	.	.	.	126*	117*
N#Cc1cccc(NC(=O)c2sc3nc4c(cc3c2N)N2CCC4CC2)c1	0	.	2	.	.
O=C(C[N+]12CCC(CC1)C(CO)C2)c1ccc([N+](=O)[O-])cc1 (stereo not drawn)	1	8	1	-3	2
